From PubChem
Most compounds without a hit are left out; they make up all but 3.7% or so of the library.
D3 antag = antagonists of human D3 dopamine receptor; D3R cells, DiscoveRx beta-arrestin luminescence, antagonist mode; hits give low values; max response, negative = inhibition, %; hit rate 2.5% among 360,000; AID 652054; in the data active means max response below about -50%; inconclusive means no clear call, values can overlap the other calls; further: on the % scale 0 is the no-effect control and ±100 the full control effect
Target sequence (P35462 whole entry, looked up): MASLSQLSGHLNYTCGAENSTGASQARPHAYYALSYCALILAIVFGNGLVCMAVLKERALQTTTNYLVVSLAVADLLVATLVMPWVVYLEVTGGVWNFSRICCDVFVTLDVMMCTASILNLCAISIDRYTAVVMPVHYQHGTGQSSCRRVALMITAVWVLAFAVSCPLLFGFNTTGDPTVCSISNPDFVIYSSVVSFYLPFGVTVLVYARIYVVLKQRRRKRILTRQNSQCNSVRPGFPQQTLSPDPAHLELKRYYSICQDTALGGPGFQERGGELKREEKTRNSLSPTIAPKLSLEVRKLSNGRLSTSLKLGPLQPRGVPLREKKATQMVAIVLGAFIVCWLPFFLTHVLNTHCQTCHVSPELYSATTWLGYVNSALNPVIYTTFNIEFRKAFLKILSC
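Cells plated overnight at 1500 cells/well, then exposed to library compounds with dopamine controls for 90 minutes at 37 degrees C. DiscoveRx reagent added for 30–60 minutes at room temperature; luminescence read, quantitative HTS format.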
B2AR arrestin = beta2AR (human) beta-arrestin recruitment activity | P07550 | beta-arrestin recruitment to beta2AR, cell-based reporter | Potency, µM (top dose mostly 46.1 µM), without a hit: at the highest dose activation, actives largely listed as activators | hit rate 0.02% among 330,000 | AID 492947;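 further: potency means the concentration at half of the fitted maximal effect; 0% = DMSO controls and full agonism = EC100 isoproterenol or metaproterenol; nearly all actives have a fitted effect of over 65% in size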
D3 ag = agonists of human D3 dopamine receptor; P35462; D3R DiscoveRx beta-arrestin cells, luminescence, 90 min; max activation, %; hit rate 0.58% among 410,000; AID 652048; in the data active means max activation above about 30%; further: 0% is about no effect
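Agonist-mode cell screen: cells plated at 1500/well and incubated overnight at 37 °C, then exposed to library compounds for 90 min at 37 °C. Detection reagent was added for 30–60 min at room temperature, and luminescence was read.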
PTHR1 agonist = agonists of human PTHR1 parathyroid hormone receptor; hit rate 0.075% among 410,000; HEK293 GP2 PTHR1 cells, GloSensor cAMP luminescence, 1 h; Potency, µM (top dose mostly 115 µM), inactives show at the highest dose activation, hits mostly activators; Q03431; further: potency means the concentration at half of the fitted maximal effect; nearly all actives have a fitted effect of over 55% in size
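HEK-293-derived GP2 cells expressing PTHR1 and a GloSensor cAMP reporter, 3,000/well, plated overnight, given luciferin plus IBMX (each 0.5 mM as added) for 1 h at 37 °C, then compound for 1 h at 37 °C. Luminescence was read after 15 min at room temperature.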
BRCA1 expr up = BRCA1 expression activation | MCF7-BRCA1-FFLuc reporter, luminescence, 48 h; response scale: scaled: vehicle 0%, 10 µM genistein 100% | Potency, µM (doses to about 46.1 µM), without a hit: top-dose activation, most hits filed as activators | hit rate 1.1% among 380,000 | AID 624202; further: potency means the concentration at half of the fitted maximal effect; nearly all actives have a fitted effect of over 80% in size
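Reporter cells (MCF7, BRCA1 promoter-firefly luciferase) received library compounds across a concentration series for 48 h. End-point luminescence was measured and concentration-effect curves derived after normalization.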
RGS4 inhibitor = inhibitors of human regulator of G protein signaling 4 | Transcreener GDP fluorescence polarization, RGS4-accelerated GTP hydrolysis | hit rate 0.039% among 390,000 | P49798 | Potency, µM (doses to about 114 µM), for the others: top-dose activity change, negative = inhibition, most hits filed as inhibitors; further: potency means the concentration at half of the fitted maximal effect; on the % scale 0 is the no-effect control and ±100 the full control effect; nearly all actives have a fitted effect of over 75% in size
Target sequence (P49798 whole entry, looked up): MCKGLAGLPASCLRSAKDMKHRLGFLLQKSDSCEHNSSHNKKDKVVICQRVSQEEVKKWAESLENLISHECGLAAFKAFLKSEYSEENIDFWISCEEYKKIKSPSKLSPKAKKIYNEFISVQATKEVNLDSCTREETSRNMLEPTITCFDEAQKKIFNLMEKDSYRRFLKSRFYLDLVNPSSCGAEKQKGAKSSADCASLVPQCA
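MLSMR compounds (23 nl, pin-transferred) preincubated 10 min at room temperature with a 500nM (2x) first reagent, then RGS4 at 900nM (2x) plus Transcreener GDP mix added; fluorescence polarization (620/688 nm) read before and after 90 min at 30 °C.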
The depositor's hits bear a star; i = inactive; ? = inconclusive; nt = no result shown; [ ] = another dose, or the depositor's remark. Unless noted, the call rests on the fitted dose curve; in most records, active means well fitted curve in the direction sought with a large enough effect; inconclusive means small, poorly fitted or top-dose-only effect, or another doubt; inactive means no such curve, though single readings can be large; an effect the other way counts as inactive or inconclusive.

SMILES | D3 antag | B2AR arrestin | D3 ag | PTHR1 agonist | BRCA1 expr up | RGS4 inhibitor
COc1ccc(-c2ccccc2)cc1NC(=O)[C@@H]1O[C@H](CO)[C@@H](O)[C@H]1O | -5 | nt | -1 | i | 0% | nt
CNc1ncc(C(=O)c2ccc(Cl)cc2)s1 | -22 | 0% | -3 | -3% | 4.5µM* | 5%
CCCCN1CC(=O)N2[C@@H]3c4cc(OC)ccc4OC[C@@H]3[C@H](C(=O)OCC)[C@]2(C)C1=O | 14 | nt | 49* | i | 5% | ?
Cc1ccc(S(=O)(=O)N2CCN(C(=O)C3CC3C)CC2)c(C)c1 (stereo not drawn) | -64* | 0% | 3 | i | -8% | 24%
CCN(CC(=O)Nc1ccc(NC(C)=O)cc1)Cc1c(O)ccc2cc(Br)ccc12 | -3 | -1% | 9 | -7% | 3% | ?
CCOC(=O)/C=C/C(=O)Nc1ccccc1-c1ccccc1NC(=O)/C=C/C(=O)OCC | -62* | -1% | -5 | -2% | -76% | -8%
COCC(=O)NC1CC2CCCC(C1)N2Cc1ccccc1 (stereo not drawn) | -77* | 0% | 2 | i | 3% | -1%
CC1CCN(CC(=O)Nc2cccc([N+](=O)[O-])c2)CC1 | -58* | 3% | -58 | i | 1% | -10%
COc1ccc(CC(=O)NNC(=S)Nc2ccccc2)cc1Cl | -8 | 0% | 5 | -16% | -28% | -17%
CCN1CCN(c2ccc(NC(=O)c3ccc([N+](=O)[O-])o3)cc2Cl)CC1 | -72* | 1% | -14 | -17% | -35% | 20%
COc1ccc(Nc2nc(Nc3ccc(OC)cc3)nc(-n3[nH]c(=O)c(C)c3C)n2)cc1 | -59* | 0% | -16 | i | -56% | ?
O=C(CCCCCNC(=O)N1CCn2c1nc1ccccc12)N[C@@H](C(=O)O)c1ccccc1 | -7 | 0% | 4 | -6% | 33% | -17%
CCCCN1C(=O)/C(=c2\sc3nc(=O)c(-c4ccccc4)nn3c2=O)c2ccccc21 | -69* | -1% | 3 | -6%[57.5 µM] | -11% | -50%
CCCNC(=O)N1C[C@H](O)COC[C@H]2O[C@@H](CC(=O)N[C@@H]3CCN(Cc4ccccc4)C3)CC[C@@H]21 | 10 | nt | 4 | -6% | nt | nt
COC(=O)c1c(-c2ccc(OC)cc2)oc2ccc(-c3cc(OC)c(OC)c(OC)c3)cc12 | 77 | nt | 35* | 5% | 5% | -42%
Cc1noc(C)c1COc1ccc(C(=O)Nc2ccccc2)cc1 | -55* | 0% | 2 | -26% | 4% | 11%
CNCCCOc1ccc(C)cc1Br | -53* | 0% | -8 | 23%[57.5 µM] | 13% | -17%
COc1cc(Cl)ccc1OCc1cc(C(=O)N2C[C@H]3CC[C@H]2C3)no1 | 2 | 0% | -1 | -30% | 11µM* | -5%
Cn1cc([C@]2(O)C(=O)N(c3ccccc3)c3ccccc32)c2ccccc21 | -2 | nt | 3 | -22% | nt | nt
Cc1oc(-c2ccc(Cl)cc2)cc1C(=O)N1CCC1(C)C(=O)O (stereo not drawn) | -24 | nt | -7 | i | 8.9µM* | nt
Cc1cccc2c1Sc1ccc(Cl)cc1CC2N1CCNCC1 (stereo not drawn) | -53* | nt | -17 | -30% | -111% | -14%
O=C(Nc1ccc2c(c1)CCC2)c1c(F)cccc1Cl | 0 | 0% | -3 | -8% | 5µM* | 7%
COc1cccc(C2NC(=O)CCC2[N+](=O)[O-])c1 (stereo not drawn) | 0 | 0% | -2 | -4% | -8% | -7%[56.9 µM]
Cc1nc([N+](=O)[O-])cn1CC(=O)c1ccc2c(c1)OCCCO2 | nt | nt | nt | nt | 0% | nt
CC1CC(C)CN(CCCNC(=O)c2ccc3nc(N4CCOCC4)sc3c2)C1 (stereo not drawn) | -63* | 0% | -17 | i | -6% | 20%
SMILES | D3 antag | B2AR arrestin | D3 ag | PTHR1 agonist | BRCA1 expr up | RGS4 inhibitor
COc1ccc(Cl)cc1NC(=O)NCC1CCN(C(=O)OC(C)(C)C)CC1 | -73* | -1% | -45 | -36% | -14% | -7%
CC(=O)NC(CC(=O)NCc1ccncc1)c1ccccc1 (stereo not drawn) | 10 | 0% | 10 | i | -4% | -13%
O=C(CC1N=C2c3ccccc3N=C(SCC(=O)Nc3ccccc3F)N2C1=O)NCc1cccs1 (stereo not drawn) | nt | nt | 11 | -10% | nt | -8%
CCOC(=O)C1C(c2ccccc2)C(C(=O)OCC)S(=O)(=O)C(CCN(CC)CC)S1(=O)=O (stereo not drawn) | 3 | 0% | 8 | -1% | -13% | -11%
COc1ccc(NC2=NC3(CCCCC3)N=C(N)N2)cc1 | -13 | 0% | 0 | i | -16% | -8%
CSCCC(NC(=O)c1ccco1)C(=O)NCC1CCCCC1 (stereo not drawn) | -4 | 0% | -12 | -64% | 2% | 26%
Cc1ccc(CS(=O)(=O)c2ncc(Cl)c(C(=O)Nc3nnc(C(C)C)s3)n2)cc1 | 0 | 0% | -21 | -23% | -54% | ?
Cc1ccc(CNC(=O)c2ccc3c(=O)n4c(-c5ccc(C)cc5)csc4nc3c2)cc1 | -18 | 0% | -11 | -5% | -7% | 0%
CCOC(=O)C1CCN(S(=O)(=O)c2ccc3[nH]c(=O)oc3c2)CC1 | 4 | -1% | -3 | -1% | 7% | 2%
COc1cc(OC)c(C2CC(=O)N3CN(c4ccc(C)cc4)CSC3=C2C#N)cc1OC (stereo not drawn) | -10 | -1% | 6 | -9% | 6.3µM* | ?
Cc1cc(-c2csc(N)n2)c(C)n1CCc1ccccc1 | -19 | -1% | 32* | i | -21% | ?
Cc1ccccc1CC(=O)N1CCCC1 | -10 | 0% | 5 | i | 2% | 7%
CCc1[nH]nc2c1C1(CCN(C(=O)c3ccccc3)CC1)C(C#N)=C(N)O2 | -8 | 0% | 1 | -5%[57.5 µM] | -12% | -14%
COc1ccc(CCNC(=O)C2CCN(C(=O)c3ccc(Cl)cc3)CC2)cc1 | 3 | 0% | -1 | -3% | -2% | 3%
O=C(CN1CCN(c2ccc(F)cc2)CC1)Nc1ccc2c(c1)OCCO2 | -4 | 0% | -2 | i | 23% | 12%
COc1ccc(N2CCN(CCCNC(=O)Cn3c(=O)c4cccn4c4ccccc43)CC2)cc1 | -60* | 0% | -5 | ? | 23% | 19%
O=C(Oc1cccc(Nc2ncnc3ccccc23)c1)c1ccccc1Cl | -24 | 0% | 40* | -29% | -24% | 15%
O=C(CN1C(=O)C(=O)N(Cc2ccco2)C1=O)c1c[nH]c2ccccc12 | 1 | 0% | 7 | -12% | 0% | -8%[56.9 µM]
Cc1ccc(-c2cc3onc(-c4ccccc4)c3c(=O)n2C)cc1 | 34 | 0% | -1 | -52% | ? | 11%
CCOP(=O)(c1ccccc1)c1nc(-c2ccccc2Cl)oc1N1CCCCC1 (stereo not drawn) | -73* | 1% | 0 | i | -9% | -40%[56.9 µM]
CCCCC(=O)OCC(=O)[C@H]1[C@H](C)C[C@H]2[C@@H]3C[C@H](F)C4=CC(=O)C=C[C@]4(C)[C@@]3(F)[C@@H](O)C[C@@]21C | nt | nt | 9 | nt | nt | nt
